{
  "source": "PubChem BioAssay AID1918",
  "about": "(Vanderbilt High Throughput Screening Facility, 2009)",
  "note": "Hit rate of the full screen: of about 130,000 compounds, about 2,500 (1.9%) were called active.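 The calls were made as follows: active = signal ratio slope over the read window, or its plate-corrected B-score, at least 3 SD from the plate mean, either direction; inactive = the rest.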 The entries come from a sample that favours actives as a whole.",
  "data": [
    {"target": "ATP-sensitive inward rectifier potassium channel 1 (Homo sapiens) (UniProt P48048)", "sequence (P48048 whole entry, looked up)": "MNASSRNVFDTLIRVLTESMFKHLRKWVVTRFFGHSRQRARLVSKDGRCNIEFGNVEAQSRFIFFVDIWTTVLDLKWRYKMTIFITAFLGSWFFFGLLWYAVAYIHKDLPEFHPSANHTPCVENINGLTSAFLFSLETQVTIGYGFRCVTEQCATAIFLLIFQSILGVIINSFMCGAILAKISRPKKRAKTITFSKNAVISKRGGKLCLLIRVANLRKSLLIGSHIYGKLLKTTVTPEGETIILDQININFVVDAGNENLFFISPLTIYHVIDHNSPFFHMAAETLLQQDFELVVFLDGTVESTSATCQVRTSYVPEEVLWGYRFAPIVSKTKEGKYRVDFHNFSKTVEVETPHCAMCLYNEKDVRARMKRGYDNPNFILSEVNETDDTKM", "test": "Kir1.1 channel activity modulation, library screen – cell-based, thallium flux, MLSMR library, primary screen (AID 1918);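 also: B-score of the F/F0 ratio slope over 7 to 12 s after thallium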", "details": "Tet-inducible ROMK, thallium flux fluorescence; at 10 µM; actives lie on both sides", "values": [
      {"smiles": "Cc1ccc(S(=O)(=O)N2CCC(N3CCCCCC3)CC2)cc1", "B-score": "0.651 (inactive)"},
      {"smiles": "O=C1CC(=O)Nc2cc(S(=O)(=O)N3CCN(c4cccc(C(F)(F)F)c4)CC3)ccc2N1", "B-score": "-0.0476 (inactive)"},
      {"smiles": "CC1=NN(Cc2ccccc2)C(=O)/C1=C/c1ccc(N(C)C)cc1", "B-score": "-0.804 (inactive)"},
      {"smiles": "COC(=O)COc1ccc(C2NC(=O)NC(C)=C2C(=O)NCc2ccccc2)cc1OC", "note": "(stereo unspecified)", "B-score": "0.834 (inactive)"},
      {"smiles": "COc1ccc(-n2c(O)c(C=NCC(c3ccco3)N3CCCC3)c3ccccc3c2=O)cc1OC", "note": "(stereo unspecified)", "B-score": "0.182 (inactive)"},
      {"smiles": "CCN(CC)N=Nc1cccc(NC(C)=O)c1", "B-score": "0.863 (inactive)"},
      {"smiles": "O=C(O)CC(SCC(=O)Nc1ccc(Br)cc1)C(=O)O", "note": "(stereo unspecified)", "B-score": "-0.193 (inactive)"},
      {"smiles": "CCOc1ccc(C(C)C)cc1S(=O)(=O)n1nc(C)cc1C", "B-score": "-0.531 (inactive)"},
      {"smiles": "Cc1cccc(-n2c(SCC(=O)Nc3cccc(S(=O)(=O)NC4=NCCCCC4)c3)nc3ccccc3c2=O)c1C", "B-score": "-5.4 (active)"},
      {"smiles": "Cc1cc(NS(=O)(=O)c2ccc(NC(=O)c3cccc(OC(F)F)c3)cc2)nc(C)n1", "B-score": "0.878 (inactive)"},
      {"smiles": "O=S(=O)(Nc1ncccn1)c1ccc(NS(=O)(=O)c2cccc(Cl)c2Cl)cc1", "B-score": "0.305 (inactive)"},
      {"smiles": "COC(=O)c1ccccc1NC(=O)C1CCN(S(=O)(=O)c2cc(OC)ccc2OC)CC1", "B-score": "2.29 (active)"},
      {"smiles": "CCS(=O)(=O)c1ccc(C(=O)NC)c(Cl)c1Cl", "B-score": "0.613 (inactive)"},
      {"smiles": "CCC(C)(C)NC(=O)C(c1cccc(OC)c1OC)N(CC(C)C)C(=O)CCC(=O)Nc1cc(C)on1", "note": "(stereo unspecified)", "B-score": "-1.25 (inactive)"},
      {"smiles": "CCO/C=C1\\C(=O)N(c2ccc(OCC)cc2)C(=O)c2ccccc21", "B-score": "-0.0391 (inactive)"},
      {"smiles": "COc1ccc(C2C(C(C)=O)=C(O)C(=O)N2c2nccs2)cc1", "note": "(stereo unspecified)", "B-score": "0.28 (inactive)"},
      {"smiles": "Cc1ccc(S(=O)(=O)Nc2nc(N)n(-c3ccccc3)n2)cc1", "B-score": "0.00772 (inactive)"},
      {"smiles": "O=c1c2cc3c(=O)n(CC4CCCO4)c(=O)c3cc2c(=O)n1CC1CCCO1", "note": "(stereo unspecified)", "B-score": "1.28 (inactive)"},
      {"smiles": "CSc1cccc(NC(=S)N(C(C)C)C(C)c2ccccn2)c1", "note": "(stereo unspecified)", "B-score": "-0.872 (inactive)"},
      {"smiles": "COc1ccc(C(=O)N2CC3(C)CC2CC(C)(C)C3)cc1OC", "note": "(stereo unspecified)", "B-score": "0.464 (inactive)"},
      {"smiles": "CSc1cc(C)[nH]c(=O)n1", "B-score": "0.14 (inactive)"},
      {"smiles": "Cc1cc(C(=O)N/N=C\\C(Br)=C\\c2ccccc2)c(C)o1", "B-score": "-0.321 (inactive)"},
      {"smiles": "FC(F)(F)c1cccc(Cc2noc(CN3CCC(N4CCCCC4)CC3)n2)c1", "B-score": "-0.1 (inactive)"},
      {"smiles": "O=c1c(-c2ccc3c(c2)OCCO3)c(C(F)(F)F)oc2cc(O)cc(O)c12", "B-score": "-5.2 (active)"},
      {"smiles": "CC(=O)NC(Cc1ccc(F)c(F)c1)C(=O)NC1CCN(C(=O)c2ccc(C)cc2)CC1", "note": "(stereo unspecified)", "B-score": "-0.484 (inactive)"},
      {"smiles": "COc1cccc(NC(=O)CC2C(=O)NCCN2C(=S)Nc2ccc(F)cc2)c1", "note": "(stereo unspecified)", "B-score": "-0.0401 (inactive)"},
      {"smiles": "CN1/C(=C\\C(=O)c2cccnc2Cl)C(C)(C)c2ccccc21", "B-score": "0.168 (inactive)"},
      {"smiles": "Cc1cccc(NC(=O)CSc2nnc(CCNC(=O)OC(C)(C)C)o2)c1C", "B-score": "0.146 (inactive)"},
      {"smiles": "COC(=O)c1c(C)oc(C)c1S(=O)(=O)NCc1ccc(Cl)cc1", "B-score": "-0.884 (inactive)"},
      {"smiles": "CN(NC(=O)c1ccccc1F)c1nc(C(F)(F)F)nc2ccccc12", "B-score": "2.83 (active)"},
      {"smiles": "Cc1cccc(C)c1OCC(O)CN1CCCCC1", "note": "(stereo unspecified)", "B-score": "0.161 (inactive)"},
      {"smiles": "COc1ccc([N+](=O)[O-])cc1N(CC(O)CN(CC(C)C)CC(C)C)S(=O)(=O)c1ccc(C)cc1", "note": "(stereo unspecified)", "B-score": "-3.76 (active)"},
      {"smiles": "CN(C)/C=C(/C(=O)c1ccc(Cl)c(Cl)c1)c1nnnn1-c1ccccc1", "B-score": "-2.28 (active)"},
      {"smiles": "CC(C)CCN1CCN(C/C=C/c2ccco2)CC1CCO", "note": "(stereo unspecified)", "B-score": "0.0943 (inactive)"},
      {"smiles": "CCOc1ccc(-n2cnnn2)cc1S(=O)(=O)N1CCC(C)CC1C", "note": "(stereo unspecified)", "B-score": "-3.15 (active)"},
      {"smiles": "Cc1ccc(OCC(=O)NNC(=S)NCc2ccccc2)cc1", "B-score": "0.804 (inactive)"},
      {"smiles": "CC(C)(c1ccccc1)c1ccc(OCCN)cc1", "B-score": "-2.62 (active)"},
      {"smiles": "CCc1nc2ccccc2c(C(=O)NCc2ccc(OC)cc2)c1C", "B-score": "0.0138 (inactive)"},
      {"smiles": "CN(C)CC(O)COc1ccc(C(C)(C)c2ccc(OCC(O)CN(C)C)cc2)cc1", "note": "(stereo unspecified)", "B-score": "-0.0221 (inactive)"},
      {"smiles": "CSc1ccccc1NC(=O)CN(C)CC(=O)Nc1ccc(Cl)cc1[N+](=O)[O-]", "B-score": "-1.12 (inactive)"},
      {"smiles": "CC(C)OC(=O)C(C#N)c1nc2ccccc2nc1N1CCN(Cc2ccc3c(c2)OCO3)CC1", "note": "(stereo unspecified)", "B-score": "-0.0869 (inactive)"},
      {"smiles": "CC1CCCN(S(=O)(=O)c2ccc(N(C(=O)c3cnccn3)C(C(=O)NC3CCCCC3)c3cccs3)cc2)C1", "note": "(stereo unspecified)", "B-score": "-3.38 (active)"},
      {"smiles": "C/C(=N\\NC(=O)CSc1nc2ccccc2c(=O)n1-c1ccccc1C)c1cccs1", "B-score": "0.111 (inactive)"},
      {"smiles": "Cc1ccnc(NC(=O)CCC(=O)N(CC(=O)NCc2ccccc2)Cc2ccco2)c1", "B-score": "-0.274 (inactive)"},
      {"smiles": "Cc1ccc(C)c(NC(=O)CCC(=O)N/N=C2/CC(=O)CC(C)(C)C2)c1", "B-score": "-0.197 (inactive)"},
      {"smiles": "Cc1cc(/C=N/NC(N)=O)c(C)n1C1CCCCC1", "B-score": "3.24 (active)"},
      {"smiles": "Cc1ccc(S(=O)(=O)NCC(=O)N2CCN(c3ccccn3)CC2)cc1", "B-score": "0.248 (inactive)"},
      {"smiles": "CC(NC(=O)c1ccc(N2CCNCC2)c([N+](=O)[O-])c1)C12CC3CC(CC(C3)C1)C2", "note": "(stereo unspecified)", "B-score": "-1.39 (inactive)"},
      {"smiles": "Fc1ccccc1Cn1cnc(NC(=S)NCCc2ccccc2)n1", "B-score": "0.722 (inactive)"},
      {"smiles": "N#C/C(C(=S)Nc1ccccc1)=C1/NN=C(N2CCOCC2)N1c1ccccc1", "B-score": "0.219 (inactive)"},
      {"smiles": "Cc1ccc(S(=O)(=O)C2(S(=O)(=O)c3ccc(C)cc3)CCCC2)cc1", "B-score": "3.4 (active)"},
      {"smiles": "O=c1c2c(nc3nc[nH]n13)CCC2", "B-score": "0.251 (inactive)"},
      {"smiles": "COc1ccccc1Cn1c(C)nnc1-c1cnn(C)c1N", "B-score": "0.26 (inactive)"},
      {"smiles": "Cn1cnc(S(=O)(=O)Nc2ccc3c(c2)OCCO3)c1", "B-score": "1.18 (inactive)"},
      {"smiles": "CCc1cc2c(=O)c(-c3ccc(F)cc3)c(C(F)(F)F)oc2cc1OCC(=O)O", "B-score": "-0.413 (inactive)"},
      {"smiles": "CC(C)OC(=O)CN1C(=O)C(=O)c2ccccc21", "B-score": "-0.327 (inactive)"},
      {"smiles": "COc1ccc(-c2[nH]ncc2CN(C)Cc2cccnc2)c(F)c1", "B-score": "0.572 (inactive)"},
      {"smiles": "COc1ccc(CN(C(=O)c2cccs2)c2nccs2)cc1OC", "B-score": "4.52 (active)"},
      {"smiles": "O=C(COc1ccccc1)Nc1ccc(N2CCN(C(=O)c3cccs3)CC2)cc1", "B-score": "-0.916 (inactive)"},
      {"smiles": "O=C1C2C3C=CC(C3)C2C(=O)N1c1ccc(-c2nc3ccccc3c(=O)o2)cc1", "note": "(stereo unspecified)", "B-score": "-0.106 (inactive)"},
      {"smiles": "O=C(Nc1ccccc1Cl)c1ccc2nsnc2c1", "B-score": "-0.621 (inactive)"}
    ]}
  ]
}
